HttQ103 aggreg: qHTS Multiplex Assay to Identify Dual Action Probes in a Cell Model of Huntington: Aggregate Formation (GFP) | PC12 HttQ103-GFP aggregates, Acumen cytometry, 40 h | Potency, µM (highest dose often 46.1 µM), for inactives: top-dose activity change, negative = inhibition, hits mostly inhibitors | actives 1.1% (n = 220,000); note: potency is the fitted concentration of half-maximal effect; % is set by controls: 0 for no effect and ±100 for the full control effect; nearly all actives have a fitted effect of over 60% in size
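Using laser scanning cytometry, GFP-positive aggregates were counted after lysis of PC12 cells induced with 100 nM tebufenozide to express HTT exon 1 Q103–GFP. Compounds were tested in titration.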
KDM4E inh: qHTS Assay for Inhibitors of Human Jumonji Domain Containing 2E (JMJD2E); Potency, µM (series often up to 57.1 µM), for the others: at the top dose activity change, negative = inhibition, actives largely listed as inhibitors; JMJD2E catalytic domain, FDH-coupled NADH fluorescence (FDH is formaldehyde dehydrogenase); Lysine-specific demethylase 4E (Homo sapiens), B2RXH2; actives 1.6% (n = 230,000); active = well fitted inhibition curve with a large enough effect, not every such curve was filed as active; inconclusive = small, poorly fitted or top-dose-only effect, or another doubt; inactive = no such curve, though single readings can be large or run the other way;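 note: potency is the fitted concentration of half-maximal effect; 0% = wells with enzyme and -100% = buffer wells without enzyme; nearly all actives have a fitted effect of over 50% in size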
Target sequence (B2RXH2 1-337 limits assumed): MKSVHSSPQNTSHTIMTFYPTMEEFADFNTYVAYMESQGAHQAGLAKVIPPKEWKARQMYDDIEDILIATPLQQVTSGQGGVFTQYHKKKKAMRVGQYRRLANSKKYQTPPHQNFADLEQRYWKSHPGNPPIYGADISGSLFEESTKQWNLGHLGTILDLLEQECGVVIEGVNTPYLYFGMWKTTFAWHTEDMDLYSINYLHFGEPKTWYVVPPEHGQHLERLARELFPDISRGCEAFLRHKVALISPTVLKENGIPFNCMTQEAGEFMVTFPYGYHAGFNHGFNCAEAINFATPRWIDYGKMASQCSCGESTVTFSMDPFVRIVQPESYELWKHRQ
HTT cytoprotect: qHTS Multiplex Assay to Identify Dual Action Probes in a Cell Model of Huntington: Cytoprotection (ATP). PC12 HTT-Q103 induced, cytoprotection, ATP luminescence, 40 h. Potency, µM (titrated, usually from 56.4 µM), for inactives: cytoprotection (ATP increase), actives largely listed as activators. actives 0.14% (n = 230,000); note: potency is the fitted concentration of half-maximal effect; % of control where 0% means no effect; nearly all actives have a fitted effect of over 45% in size
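Compounds added alongside 100 nM tebufenozide, which induces toxic Q103 huntingtin exon 1-GFP in stable PC12 cells; surviving cells quantified by luminescent ATP measurement. Medium: phenol red-free DMEM, 5% equine and 5% calf serum.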
Coupling enz: qHTS Assay for Inhibitors of Fructose-1,6-bisphosphate Aldolase from Giardia Lamblia: Coupling assay counterscreen | coupling enzyme system counterscreen, AmpLite Red fluorescence | activity change, negative = inhibition, % at 58.2 µM, hits read low | actives 0.67% (n = 290,000) | AID 2472, 2010; in the data active = activity change below about -30%; note: % is set by controls: 0 for no effect and ±100 for the full control effect
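Activity here indicates interference with the coupling reaction, not aldolase inhibition. Compounds at 57.5 uM final met coupling enzymes for 10 min at RT; substrate and AmpLite Red detection followed, with a 525/598 nm fluorescence read after 20 min.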
VDR inhibitor: Inhibitors of the vitamin D receptor (VDR): qHTS; Vitamin D3 receptor (Homo sapiens), P11473; actives 0.93% (n = 400,000); VDR-SRC2-3 peptide fluorescence polarization, 2 h; AID 504847, 2011; Potency, µM, without a hit: max response, negative = inhibition, usual class: inhibitors; note: potency is the fitted concentration of half-maximal effect; % is set by controls: 0 for no effect and ±100 for the full control effect
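Measured by FP: displacement of SRC2-3 coactivator peptide from VDR by library compounds, following a two-hour ambient incubation.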
RGS12 GoLoco inh: qHTS Assay for Inhibitors of RGS12 GoLoco Motif Activity (Red Fluorophore) | Guanine nucleotide-binding protein G(i) subunit alpha-1 (Homo sapiens), P63096 | Gai1:RGS12 GoLoco peptide FP, rhodamine, 10 min | Potency, µM (highest dose often 61.6 µM), inactives show at the top dose activity, negative = inhibition, actives largely listed as inhibitors | actives 0.44% (n = 230,000); active = well fitted inhibition curve with a large enough effect, not every such curve was filed as active; inactive = no such curve, though single readings can be large or run the other way; note: potency is the fitted concentration of half-maximal effect; % is set by controls: 0 for no effect and ±100 for the full control effect; nearly all actives have a fitted effect of over 30% in size
Target sequence (P63096 whole entry, looked up): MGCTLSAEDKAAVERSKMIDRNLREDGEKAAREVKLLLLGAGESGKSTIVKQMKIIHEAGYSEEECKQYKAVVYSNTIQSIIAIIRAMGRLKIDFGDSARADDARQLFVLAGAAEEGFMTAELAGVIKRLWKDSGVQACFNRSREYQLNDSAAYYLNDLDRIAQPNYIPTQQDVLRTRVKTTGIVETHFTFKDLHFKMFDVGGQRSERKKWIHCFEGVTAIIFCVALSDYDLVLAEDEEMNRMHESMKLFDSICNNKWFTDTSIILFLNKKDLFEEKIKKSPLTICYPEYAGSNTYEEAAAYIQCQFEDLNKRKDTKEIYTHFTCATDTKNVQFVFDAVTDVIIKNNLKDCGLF
VDR confirm: qHTS for Inhibitors of the vitamin D receptor (VDR): Hit Validation in Primary Screen; AID 602199, 2012; actives 89% (n = 840); VDR-coactivator inhibition assay, qHTS confirmation; Potency, µM, actives largely listed as inhibitors; shares compounds with VDR inhibitor; note: potency is the fitted concentration of half-maximal effect
VDR FP fluor: qHTS for Inhibitors of the vitamin D receptor (VDR): Hit Validation using a Fluorescein Assay. shares compounds with VDR inhibitor. actives 48% (n = 840). VDR-coactivator binding, fluorescein fluorescence polarization. Potency, µM (doses to about 57.1 µM), inactives show top-dose activity change, negative = inhibition, most hits filed as inhibitors; note: potency is the fitted concentration of half-maximal effect
VDR bla: qHTS for Inhibitors of the vitamin D receptor (VDR): Hit Validation using a Beta-Lactamase Assay; shares compounds with VDR inhibitor; VDR beta-lactamase reporter cells, FRET ratio; cells co-treated with VDR agonist LG190178; Potency, µM (titrated, usually from 46.1 µM), without a hit: top-dose activity change, negative = inhibition, usual class: inhibitors; actives 23% (n = 840); note: potency is the fitted concentration of half-maximal effect; % is set by controls: 0 for no effect and ±100 for the full control effect
VDR viability: qHTS for Inhibitors of the vitamin D receptor (VDR): Hit Validation using a Cytotoxicity Assay. shares compounds with VDR inhibitor. cytotoxicity counter-screen, cell viability, qHTS. Potency, µM (doses to about 48.3 µM), without a hit: at the top dose activity change, negative = cytotoxicity, most hits filed as cytotoxic. actives 18% (n = 840). AID 602204, 2012;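 note: potency is the fitted concentration of half-maximal effect; plate controls were DMSO for no effect and high-concentration cycloheximide for full effect; nearly all actives have a fitted effect of over 75% in size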
* hit, by the source's call; [ ] = remark or other dose. Sampled rows, rich in hits. Any-hit rate of the full collection: about 2.3%. Unless noted, calls come from the whole dose curve; as a rule, active = well fitted curve in the direction sought with a large enough effect; inconclusive = small, poorly fitted or top-dose-only effect, or another doubt; inactive = no such curve, though single readings can be large; an effect the other way counts as inactive or inconclusive.

`COc1ccc(CN2CCNC(=O)C2CC(=O)N2CCCCO2)c(OC)c1` (stereo unspecified) gave HttQ103 aggreg 15.0%[9.22 µM], KDM4E inh 0.6%, Coupling enz -6.0, VDR inhibitor 0.4% and RGS12 GoLoco inh 14.9%.
Screening COc1ccc2cc(Br)ccc2c1CC(=O)N(C)C returned HttQ103 aggreg 8.2%, KDM4E inh 3.7%, HTT cytoprotect 14.3%, Coupling enz 0.6, VDR inhibitor 0.2% and RGS12 GoLoco inh -5.2%.
O=C(C[n+]1csc2ccccc21)c1cccc([N+](=O)[O-])c1 was read as VDR confirm inconclusive, VDR FP fluor inconclusive, VDR bla 5.4% and VDR viability 22.2%.
`Cc1cc(O)c(C(=O)/C=C/c2ccc(C(C)C)cc2)c(=O)o1` gave Coupling enz 5.0, VDR inhibitor inconclusive, VDR confirm 6.31*, VDR FP fluor inconclusive, VDR bla inconclusive and VDR viability 6.9%.
Screening O=C(Nc1cccc(Cl)c1Cl)Nn1cnnc1 returned Coupling enz 2.8 and VDR inhibitor -15.4%.
CC1=C(/C=C/C(C)=C/C=C/C(C)=C\CO)C(C)(C)CCC1 was read as HTT cytoprotect 6.9%, VDR inhibitor inconclusive and RGS12 GoLoco inh -9.5%.
`Cc1ccc(C(=O)/C=C/c2ccc3ncccc3c2)cc1` gave Coupling enz -0.1, VDR inhibitor 22.4µM*, VDR confirm 11.9*, VDR FP fluor inconclusive, VDR bla inconclusive and VDR viability inconclusive.
Screening COc1ccc(CN(C)C(=O)c2cccc(S(=O)(=O)N3CCCc4ccccc43)c2)c(OC)c1OC returned VDR inhibitor 17.0%.
Screening COc1ccc(C(=O)/C=C/C(=O)N(CC(=O)NC2CCCCC2)CC2CCCO2)c(O)c1 (stereo unspecified) returned HttQ103 aggreg -8.1%[9.22 µM], KDM4E inh inconclusive, HTT cytoprotect -32.5%[10 µM], Coupling enz 3.7, VDR inhibitor 8.91µM*, RGS12 GoLoco inh -31.1%, VDR confirm 6.7*, VDR FP fluor inconclusive, VDR bla 13µM* and VDR viability 14.6µM*.
`CCOC(=O)c1cc(-c2ccccc2)sc1NC(=O)c1ccc(OC)cc1` gave HttQ103 aggreg -0.8%, KDM4E inh 12.5%, HTT cytoprotect 11.1%, Coupling enz 7.3, VDR inhibitor 50.1µM*, RGS12 GoLoco inh -13.2%, VDR confirm 29.9*, VDR FP fluor 12.6µM*, VDR bla 15.3% and VDR viability -28.5%.
For CCS(=O)(=O)c1oc(-c2ccc(F)cc2)nc1S(=O)(=O)c1ccccc1 the results were VDR inhibitor 20µM*, VDR confirm 4.47*, VDR FP fluor 3.98µM*, VDR bla 5.8µM* and VDR viability 9.47µM*.
For O=[N+]([O-])c1ccc(C2=Nn3c(Cn4nnc5ccccc54)nnc3SC2)cc1 the results were HttQ103 aggreg 7.9%[9.22 µM], KDM4E inh -1.6%, HTT cytoprotect -9.4%[10 µM], Coupling enz -0.1, VDR inhibitor inconclusive, RGS12 GoLoco inh 0.5%, VDR confirm inconclusive, VDR FP fluor 8.91µM*, VDR bla -1.3% and VDR viability inconclusive.
For CCC(=O)Nc1cccc(C(=O)/C=C/c2cc(Br)ccc2OC)c1 the results were HttQ103 aggreg inconclusive, KDM4E inh 0.4%, HTT cytoprotect -5.4%, Coupling enz -0.1, VDR inhibitor inconclusive, RGS12 GoLoco inh 4.7%, VDR confirm 8.91*, VDR FP fluor 14.1µM*, VDR bla 4.61µM* and VDR viability inconclusive.
`CC(=O)c1c[nH]c(C(=O)NCc2ccccc2Cl)c1` gave Coupling enz 0.0 and VDR inhibitor 0.8%.
Screening CCOC(=O)c1sc(N)c(C(=O)Nc2ccccc2OC)c1C returned HttQ103 aggreg inconclusive, KDM4E inh -18.3%, HTT cytoprotect -96.7%, Coupling enz 0.0, VDR inhibitor 70.8µM*, RGS12 GoLoco inh -22.6%, VDR confirm 10.6*, VDR FP fluor inconclusive, VDR bla -14.9% and VDR viability inconclusive.
For Clc1ccccc1-c1nn2c(Cn3cnc4ccccc43)nnc2s1 the results were HttQ103 aggreg -12.1%, KDM4E inh 2.6%, HTT cytoprotect -25.2%[0.074 µM], Coupling enz 2.1, VDR inhibitor -22.6% and RGS12 GoLoco inh -8.8%.
Screening NC(=O)c1csc(-c2ccncc2)n1 returned HttQ103 aggreg -14.2%, KDM4E inh 6.0%, HTT cytoprotect 30.6%[10 µM], Coupling enz 2.7, VDR inhibitor 4.6% and RGS12 GoLoco inh 3.9%.
Screening CCOC(=O)c1c(NC(=O)CSc2nnnn2-c2ccc(OC)cc2)sc(C)c1C returned HttQ103 aggreg 9.1%, KDM4E inh -2.4%, HTT cytoprotect -2.4%, Coupling enz -8.0, VDR inhibitor 17.8µM*, RGS12 GoLoco inh -22.4%, VDR confirm inconclusive, VDR FP fluor inconclusive, VDR bla 7.5% and VDR viability 23.5%.

Screening data from PubChem.
